Assay outcomes: PubChem, Broad Institute
Shown are actives, neighbours in structure and some others; about 1.2% of the full set was active somewhere.
Glyco luc inh: increase of ERlucT glycosylation luciferase signal, primary screen, N-linked glycosylation inhibitor project, D54 ERlucT cells, luminescence, set 2; reporter increase, % at 12.5 µM; 360,000 tested, 0.23% active; D54 ERlucT glycosylation luciferase reporter, 24 h; percent of 100 nM tunicamycin response;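 active means mean luciferase reporter signal, scaled so untreated is 0 and the glycosylation-blocking control 100, at or above a set limit in every replicate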;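 further: luciferase carries N-glycosylation sites so blocking glycosylation raises the light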
RAD54 branch: inhibitors of human RAD54 branch migration, primary screen, biochemical, fluorescence, single point | DNA repair and recombination protein RAD54-like (Homo sapiens), Q92698 | RAD54 Holliday junction branch migration, FAM/BHQ fluorescence | inhibition, % at 10.4 µM | 360,000 tested, 0.14% active;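 active means mean normalized replicate activity at least 40 and at least half of replicates scoring 40 or more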;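 further: inhibitors cause a drop in the FAM fluorescence signal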
Target sequence (Q92698 whole entry, looked up): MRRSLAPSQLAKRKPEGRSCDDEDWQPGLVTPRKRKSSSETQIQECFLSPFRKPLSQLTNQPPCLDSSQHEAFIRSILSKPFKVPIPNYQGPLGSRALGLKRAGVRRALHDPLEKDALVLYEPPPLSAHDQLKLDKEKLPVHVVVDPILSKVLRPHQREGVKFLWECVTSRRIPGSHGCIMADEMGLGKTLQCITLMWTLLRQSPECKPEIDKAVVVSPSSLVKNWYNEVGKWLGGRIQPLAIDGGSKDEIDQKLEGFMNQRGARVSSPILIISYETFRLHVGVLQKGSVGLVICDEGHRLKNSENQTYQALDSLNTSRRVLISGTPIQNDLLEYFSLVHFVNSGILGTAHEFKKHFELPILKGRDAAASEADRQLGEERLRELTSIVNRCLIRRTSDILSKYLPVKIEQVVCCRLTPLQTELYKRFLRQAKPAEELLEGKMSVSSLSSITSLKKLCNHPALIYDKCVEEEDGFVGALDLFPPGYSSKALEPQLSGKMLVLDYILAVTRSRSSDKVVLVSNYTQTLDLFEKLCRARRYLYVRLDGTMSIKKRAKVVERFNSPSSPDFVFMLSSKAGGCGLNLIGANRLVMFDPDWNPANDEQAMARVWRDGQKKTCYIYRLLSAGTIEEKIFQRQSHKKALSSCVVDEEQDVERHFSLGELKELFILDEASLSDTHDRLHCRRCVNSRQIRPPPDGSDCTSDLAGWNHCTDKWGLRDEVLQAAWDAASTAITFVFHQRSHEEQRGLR
CASP6 VEID inh: human caspase-6 inhibitors, primary screen, biochemical, VEID-R110 fluorescence, single point, set 2. 350,000 tested, 0.53% active. AID 686996, 2013. inhibition, % at 12.5 µM. P55212. purified caspase-6, Z-VEID-R110 cleavage fluorescence;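 active means mean inhibition across replicates at least about 35%, with every replicate also reaching that limit, limit read from the data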
MLL AF4-AF9 inh: inhibitors of AF4 peptide binding to AF9, primary screen, biochemical, AlphaScreen, biotin-AF4 peptide, FLAG-AF9, single point; 350,000 tested, 0.47% active; AID 651704, 2012; inhibition, % at 10 µM;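 active means every replicate reaching a set inhibition limit, whatever the replicate mean, cut at about 25% in these data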
RAD52 inh: RAD52 DNA annealing inhibitors, primary screen, biochemical, FRET, single point, set 2; DNA repair protein RAD52 homolog (Homo sapiens), P43351; recombinant RAD52 DNA annealing, FRET fluorescence; inhibition, % at 18.7 µM; 360,000 tested, 0.46% active;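 active means every replicate showing at least 50% inhibition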
Of the large screens only hits and unclear results are named; the others gave an inactive call; ! = not active in a repeat.

C/C(=N\NC(=O)c1c([N+](=O)[O-])c(C)nn1C)c1ccc(NC(=O)C2CCCC2)cc1	Glyco luc inh 33.1
O=C(/C=C/c1ccccc1)Nc1ccc2c(c1)C(=O)NC2=O	MLL AF4-AF9 inh 50.1
COc1ccc2c3c([nH]c2c1)[C@H](CO)N(C(=O)NC(C)C)CC31CN(Cc2ccc(F)cc2)C1	MLL AF4-AF9 inh 31.3 (no result: Glyco luc inh, RAD54 branch)
O=c1[nH]c2ccccc2nc1-c1ccccc1	none
COC(=O)[C@H]1[C@H](CO)[C@H]2Cn3c(ccc(-c4ccccc4OC)c3=O)[C@H]2N1C(=O)c1cccnc1	none (no result: Glyco luc inh)
CNS(=O)(=O)c1cccc(C(=O)OCC(=O)NCc2ccccc2)c1	none (no result: MLL AF4-AF9 inh)
CC1(Oc2ccc(Cl)cc2)CCN(Cc2ccc(OC(F)(F)F)cc2)C1 (centres undefined)	none
CCCNC(=O)Nc1ccc2c(c1)OC[C@@H](C)N(Cc1ccccn1)C[C@@H](C)[C@H](OC)CN(C)C2=O	none (no result: Glyco luc inh)
OC[C@@H]1[C@@H](c2ccc(C#Cc3ccccc3F)cc2)[C@H]2CN(CC3CCOCC3)CCCCN12	RAD52 inh 53.1 (no result: Glyco luc inh)
C#CCOCCOCCOCCNc1nc(N2CCN(C(=O)CCCCCCCCCCNC(=O)Cn3cc(CCCCCN)nn3)CC2)nc(N2CCN(C(=O)CCCCCCCCCCNC(=O)[C@@H](CCSC)n3cc(CCO)nn3)CC2)n1	RAD52 inh 52.3 (no result: MLL AF4-AF9 inh)
CCN1CCN(Cc2ccc(NC(=O)c3ccc(C)c(NC(=O)c4ccno4)c3)cc2C(F)(F)F)CC1	none
CCOc1ccc2nc(NC3=NC(C)(C)C=C(C)N3)nc(C)c2c1	none (no result: CASP6 VEID inh, MLL AF4-AF9 inh, RAD52 inh)
Cc1nn(-c2ccccc2)c(N2CCCCC2)c1/C=N/NC(=O)c1ccncc1	none (no result: RAD54 branch)
CCOC(=O)c1sc(NC(=O)C2CC2)nc1C	none
Cc1ccc(Cc2c(C)nc3nc(SCC(=O)NCCCN4CCCCCC4)nn3c2C)cc1	MLL AF4-AF9 inh 32.7 (no result: Glyco luc inh, RAD54 branch)
CCCNC(=O)[C@@H]1[C@@H](CO)[C@@H]2Cn3c(ccc(-c4cccc(OC)c4)c3=O)[C@@H]2N1C	none (no result: Glyco luc inh, RAD54 branch)
COc1ccc(NC(=O)N(C)C[C@@H]2OCCCC[C@@H](C)Oc3ccc(NS(=O)(=O)c4ccccc4)cc3C(=O)N([C@H](C)CO)C[C@@H]2C)cc1	RAD52 inh 85 (no result: Glyco luc inh)
Cc1cc(N2CCN(c3ccccc3)CC2)nc2ccccc12	none
C[C@H]1CCCCO[C@H](CN(C)Cc2ccc3c(c2)OCO3)[C@@H](C)CN([C@@H](C)CO)C(=O)c2cc(NS(=O)(=O)c3cccs3)ccc2O1	none (no result: Glyco luc inh, CASP6 VEID inh, MLL AF4-AF9 inh, RAD52 inh)
O=C(Nc1ccc(O)cc1)c1ccccc1OCc1ccccc1	none
CN1CCCCN2[C@H](C1)[C@@H](c1ccc(C#Cc3ccccc3F)cc1)[C@@H]2CO	RAD52 inh 64.8 (no result: Glyco luc inh)
COc1ccc(OC)c(Nc2c3c(nc4ccccc24)CCC3)c1	none
CCOc1ccc(NC(=O)CN(C)C(=O)c2cc(-c3ccncc3)nc3ccccc23)cc1OCC	none
O=C(C[C@H]1CC[C@@H](NC(=O)Cc2ccccn2)[C@H](CO)O1)NCCCN1CCOCC1	none (no result: Glyco luc inh)
C/C(=N\NC(=O)c1cc(-c2ccc(Cl)s2)[nH]n1)c1ccncc1	MLL AF4-AF9 inh 43.3
CN1C(C(=O)Nc2cccc(O)c2)=CC(c2cccs2)=NS1(=O)=O	MLL AF4-AF9 inh 26.8
CN1[C@@H]2Cn3c(ccc(-c4ccccc4)c3=O)[C@H]1[C@@H](C(=O)NC1CCCCC1)[C@@H]2CO	none (no result: Glyco luc inh)
CCC(=O)Nc1ccc2c(c1)OC[C@H](C)N(C(=O)CC1CC1)C[C@H](C)[C@@H](OC)CN(C)C2=O	none (no result: Glyco luc inh)
COC(=O)c1ccc(OC(=O)c2ccco2)cc1	none (no result: CASP6 VEID inh, MLL AF4-AF9 inh, RAD52 inh)
CC(C)NC(=O)N(C)C[C@@H]1Oc2ncc(-c3cncnc3)cc2C(=O)N([C@@H](C)CO)C[C@@H]1C	none (no result: Glyco luc inh)
CO[C@H]1CN(C)C(=O)c2cc(NC(C)=O)ccc2OC[C@H](C)N(Cc2ccccc2C(=O)O)C[C@@H]1C	none (no result: Glyco luc inh)
c1ccc(CNCCCNCCCCNCCCNCc2ccccc2)cc1	MLL AF4-AF9 inh 25.5 (no result: RAD54 branch)
Nc1ccc(Nc2ccccc2N)cc1	none (no result: RAD54 branch, CASP6 VEID inh, MLL AF4-AF9 inh, RAD52 inh)
CN1CCN(C(=S)c2cn(Cc3ccc(F)cc3)c3ccccc23)CC1	MLL AF4-AF9 inh 31.0 (no result: RAD54 branch)
C[C@@H]1CN([C@H](C)CO)C(=O)c2cc(-c3ccccc3F)cnc2O[C@H]1CN(C)C(=O)C1CCC1	none (no result: Glyco luc inh)
Cc1ccc(S(=O)(=O)N/N=C/c2cc(Br)ccc2O)cc1	MLL AF4-AF9 inh 30.3
Cc1ccc(NC(=O)CN2C(=O)N/C(=C/c3cc(C)n(-c4cccc(C(=O)O)c4)c3C)C2=O)cc1	CASP6 VEID inh 71.8 (no result: RAD54 branch)
Cc1ccc(S(=O)(=O)N[C@H]2C=C[C@@H](CC(=O)N3CCN(c4ccccc4)CC3)O[C@H]2CO)cc1	none (no result: Glyco luc inh)
O=C(CCN1C(=O)/C(=C\c2ccccc2)SC1=S)N1CCCCC1	Glyco luc inh 55.9
CN(C)CC/C=C1/c2ccccc2Sc2ccc(Cl)cc21	MLL AF4-AF9 inh 26.9!
NC(=O)N=Nc1c2[nH]c3ccccc3nc-2c2ccccc12	Glyco luc inh 94, RAD54 branch inconclusive (no result: MLL AF4-AF9 inh)
CC(=O)N[C@H]1C[C@@H]2O[C@@H](CO)CC[C@@H]2O[C@@H]1CCc1ccc(C#CC2(O)CCCC2)cc1	none (no result: Glyco luc inh, RAD54 branch)
COc1ccc2c(c1)C(=O)N1[C@H]3c4cc(OC)ccc4OC[C@@H]3[C@H](c3ccccc3)[C@]1(C)C(=O)N2	Glyco luc inh 61.5
CCOC(=O)c1c(N)n(C2CC(C)(C)NC(C)(C)C2)c2nc3ccccc3nc12	RAD54 branch 82.6 (no result: CASP6 VEID inh, MLL AF4-AF9 inh, RAD52 inh)
C[C@@H]1CN([C@@H](C)CO)C(=O)Cc2cc(NC(=O)CCC(F)(F)F)ccc2O[C@H]1CN(C)C(=O)Nc1ccc2c(c1)OCO2	none (no result: Glyco luc inh)
CC(C)c1cccc(-c2ccc3c(c2)S(=O)(=O)c2cccc(C(=O)NCc4ccccc4)c2C3=O)c1	Glyco luc inh 92.0
Oc1cccc2cc(Nc3ccccc3)cnc12	MLL AF4-AF9 inh 29.5
CCOCCCNC(=O)C1c2ccccc2Oc2ccccc21	CASP6 VEID inh 41.3
COc1ccc2c3c([nH]c2c1)[C@H](CO)N(C(=O)Nc1ccc(F)cc1)CC31CN(Cc2ccc(F)cc2)C1	none (no result: Glyco luc inh, RAD54 branch)
CCOC(=O)c1c(-c2ccccc2)oc2cc(CN(C)C)c(O)c(CN(C)C)c12	MLL AF4-AF9 inh 36.3
O=C(C[C@H]1C=C[C@@H](NC(=O)CCN2CCCCC2)[C@H](CO)O1)Nc1ccc(-c2ccccc2)cc1	none (no result: Glyco luc inh)
CC1COCC(C)N1C1=C(Cl)C(=O)c2ccccc2C1=O (centres undefined)	Glyco luc inh 34.4, MLL AF4-AF9 inh 27.4
C#CCOCCOCCOCCNc1nc(N2CCN(C(=O)CCCCCCCCCCNC(=O)[C@H](CO)n3cc(CCCSC)nn3)CC2)nc(N2CCN(C(=O)CCCCCCCCCCNC(=O)[C@H](CCCCN)n3cc(CCO)nn3)CC2)n1	RAD52 inh 54.7
CC(=O)NC1=NC(=O)/C(=C/c2cc(C)n(-c3cccc(C(=O)O)c3)c2C)S1	CASP6 VEID inh 67.2 (no result: RAD54 branch)
CCN(CC)c1ccc(/C=C2/C(=O)ON=C2C)cc1	none (no result: RAD54 branch)
C[C@@H]1CN([C@H](C)CO)C(=O)c2cc(N(C)C)ccc2O[C@H]1CN(C)Cc1ccc(Oc2ccccc2)cc1	MLL AF4-AF9 inh 39.8 (no result: Glyco luc inh)
C[C@@H]1CN([C@H](C)CO)C(=O)c2cc(N(C)C)ccc2O[C@@H](C)CCCCO[C@@H]1CN(C)Cc1ccc(C(=O)O)cc1	none (no result: Glyco luc inh)
S=c1[nH]c2cc(Cl)c3cccnc3c2o1	CASP6 VEID inh 51.5
COc1ccc(CN(C)C[C@H]2OCCCC[C@H](C)Oc3ccc(NC(=O)NC(C)C)cc3C(=O)N([C@H](C)CO)C[C@H]2C)cc1	none (no result: Glyco luc inh)
